Assay results as given in the supplement of paper PMC10849652.
The full data set covers some 7,900 targets. This sample favours those with a hit. About 0.6% of all pairs of compound and target were hits. Unmarked numbers belong to inactive results.

Columns and labels:
Experiment in all cases: log2 fold change, soluble protein after heating vs DMSO (PISA); higher = thermal stabilisation; K562 cells, 10 uM, 30 min; active = over 0.2 and 3.5 SD of the protein, either way, in both replicates (recomputed)
bafetinib = compound: Cc1ccc(NC(=O)c2ccc(CN3CC[C@H](N(C)C)C3)c(C(F)(F)F)c2)cc1Nc1nccc(-c2cncnc2)n1 [bafetinib]
Summary of the method: (§1)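 Thermal stability values are relative to control samples and come from duplicates. They are expressed as log2 fold changes. For measurement, K562 cells (2×10^6 cells/mL) received 10 μM compound for 30 min, and aliquots were heated for 3 min over 48°C-58°C, pooled, and extracted at 4°C in PBS with 0.5% NP-40. Soluble protein, the supernatant after 21,000xg for 90 min, was quantified by TMTpro 16plex LC-MS/MS with equalised channel sums.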

[1] = compound: Cc1cccc(CC(=O)N2CCc3c2ccc(-c2cn(C)c4ncnc(N)c24)c3F)n1
Summary of the method: as §1

nilotinib = compound: Cc1cn(-c2cc(NC(=O)c3ccc(C)c(Nc4nccc(-c5cccnc5)n4)c3)cc(C(F)(F)F)c2)cn1 [nilotinib]
Summary of the method: as §1

[2] = compound: Cc1nc(Nc2n[nH]c3c2CN(C(=O)N[C@H](CN(C)C)c2ccccc2)C3(C)C)c2sccc2n1
Summary of the method: as §1

dasatinib = compound: Cc1nc(Nc2ncc(C(=O)Nc3c(C)cccc3Cl)s2)cc(N2CCN(CCO)CC2)n1 [dasatinib]
Summary of the method: as §1

[3] = compound: Cc1ncc(-c2ccnc(Nc3ccc(S(C)(=O)=O)cc3)n2)n1C(C)C
Summary of the method: as §1

[4] = compound: Cn1cc(-c2ccc3c(c2)CCN3C(=O)Cc2cccc(C(F)(F)F)c2)c2c(N)ncnc21
Summary of the method: as §1

[5] = compound: Cn1cc(-c2ccc3nnc(C(F)(F)c4ccc5ncccc5c4)n3n2)cn1
Summary of the method: as §1

tipifarnib = compound: Cn1cncc1[C@@](N)(c1ccc(Cl)cc1)c1ccc2c(c1)c(-c1cccc(Cl)c1)cc(=O)n2C [tipifarnib]
Summary of the method: as §1

mubritinib = compound: FC(F)(F)c1ccc(/C=C/c2nc(COc3ccc(CCCCn4ccnn4)cc3)co2)cc1 [mubritinib]
Summary of the method: as §1

UniProt Q9Y6D6, sequence (Q9Y6D6 whole entry, looked up): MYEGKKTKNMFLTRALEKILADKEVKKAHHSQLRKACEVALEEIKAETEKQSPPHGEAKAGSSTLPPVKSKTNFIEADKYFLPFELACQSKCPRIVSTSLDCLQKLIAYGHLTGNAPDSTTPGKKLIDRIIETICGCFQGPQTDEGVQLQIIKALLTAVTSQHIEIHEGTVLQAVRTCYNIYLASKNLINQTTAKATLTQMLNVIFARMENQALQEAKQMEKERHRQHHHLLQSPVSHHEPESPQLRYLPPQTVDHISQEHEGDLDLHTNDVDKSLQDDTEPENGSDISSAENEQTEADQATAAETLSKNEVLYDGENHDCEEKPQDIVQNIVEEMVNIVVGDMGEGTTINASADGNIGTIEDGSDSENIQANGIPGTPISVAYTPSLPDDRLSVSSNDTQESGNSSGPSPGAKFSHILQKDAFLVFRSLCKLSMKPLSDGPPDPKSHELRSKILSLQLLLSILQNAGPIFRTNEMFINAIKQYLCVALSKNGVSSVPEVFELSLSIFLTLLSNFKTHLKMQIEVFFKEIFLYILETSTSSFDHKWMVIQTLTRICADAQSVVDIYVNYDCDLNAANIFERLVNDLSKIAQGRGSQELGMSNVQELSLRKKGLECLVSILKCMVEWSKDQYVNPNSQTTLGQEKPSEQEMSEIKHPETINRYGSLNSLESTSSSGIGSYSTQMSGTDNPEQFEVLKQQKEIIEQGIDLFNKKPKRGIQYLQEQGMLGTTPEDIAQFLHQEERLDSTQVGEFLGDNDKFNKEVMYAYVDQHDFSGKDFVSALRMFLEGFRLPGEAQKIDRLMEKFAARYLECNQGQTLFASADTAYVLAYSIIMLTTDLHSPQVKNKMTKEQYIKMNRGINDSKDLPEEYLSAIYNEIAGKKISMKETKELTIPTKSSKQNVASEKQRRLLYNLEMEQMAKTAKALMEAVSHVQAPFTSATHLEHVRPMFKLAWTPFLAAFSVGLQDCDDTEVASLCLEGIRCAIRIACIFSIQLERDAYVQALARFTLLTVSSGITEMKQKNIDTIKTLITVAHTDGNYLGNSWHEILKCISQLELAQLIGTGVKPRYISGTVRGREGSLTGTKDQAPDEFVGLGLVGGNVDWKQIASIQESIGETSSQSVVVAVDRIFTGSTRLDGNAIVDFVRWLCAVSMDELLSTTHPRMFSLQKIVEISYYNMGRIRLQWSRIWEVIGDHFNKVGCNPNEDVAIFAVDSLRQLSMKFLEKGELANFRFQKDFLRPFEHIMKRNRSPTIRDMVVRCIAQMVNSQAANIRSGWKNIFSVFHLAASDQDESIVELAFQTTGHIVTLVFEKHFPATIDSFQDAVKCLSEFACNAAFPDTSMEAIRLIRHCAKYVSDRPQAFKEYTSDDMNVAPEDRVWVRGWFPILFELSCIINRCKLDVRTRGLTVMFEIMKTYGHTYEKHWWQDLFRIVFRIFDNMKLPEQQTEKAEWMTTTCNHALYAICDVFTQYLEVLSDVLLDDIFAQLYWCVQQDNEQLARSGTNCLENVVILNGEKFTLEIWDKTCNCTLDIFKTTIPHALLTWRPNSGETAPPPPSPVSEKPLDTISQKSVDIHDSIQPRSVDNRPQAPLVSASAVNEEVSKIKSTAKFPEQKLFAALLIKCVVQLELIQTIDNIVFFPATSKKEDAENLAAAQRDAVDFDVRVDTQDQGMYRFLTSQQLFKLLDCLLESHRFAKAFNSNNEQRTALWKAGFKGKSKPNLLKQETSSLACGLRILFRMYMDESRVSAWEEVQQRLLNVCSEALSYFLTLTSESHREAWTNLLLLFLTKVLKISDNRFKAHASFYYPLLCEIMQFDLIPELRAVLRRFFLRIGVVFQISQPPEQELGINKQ
UniProt P11766, sequence (P11766 whole entry, looked up): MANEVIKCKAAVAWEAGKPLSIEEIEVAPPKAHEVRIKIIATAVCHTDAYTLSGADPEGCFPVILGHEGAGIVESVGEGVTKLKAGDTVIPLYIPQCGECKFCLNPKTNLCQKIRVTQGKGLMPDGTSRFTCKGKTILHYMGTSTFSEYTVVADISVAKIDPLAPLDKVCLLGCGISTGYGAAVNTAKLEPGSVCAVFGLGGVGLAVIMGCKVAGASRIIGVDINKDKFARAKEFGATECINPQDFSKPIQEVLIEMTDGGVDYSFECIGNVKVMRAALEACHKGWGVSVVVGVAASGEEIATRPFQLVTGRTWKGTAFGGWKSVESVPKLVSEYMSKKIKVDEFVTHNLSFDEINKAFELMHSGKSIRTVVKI
UniProt Q10589, sequence (Q10589 whole entry, looked up): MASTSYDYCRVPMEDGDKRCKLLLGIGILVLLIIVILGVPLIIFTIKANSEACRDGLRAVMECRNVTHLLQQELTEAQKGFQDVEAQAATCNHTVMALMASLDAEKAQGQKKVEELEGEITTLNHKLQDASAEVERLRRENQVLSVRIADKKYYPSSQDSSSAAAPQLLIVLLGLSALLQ
UniProt O14965, sequence (O14965 whole entry, looked up): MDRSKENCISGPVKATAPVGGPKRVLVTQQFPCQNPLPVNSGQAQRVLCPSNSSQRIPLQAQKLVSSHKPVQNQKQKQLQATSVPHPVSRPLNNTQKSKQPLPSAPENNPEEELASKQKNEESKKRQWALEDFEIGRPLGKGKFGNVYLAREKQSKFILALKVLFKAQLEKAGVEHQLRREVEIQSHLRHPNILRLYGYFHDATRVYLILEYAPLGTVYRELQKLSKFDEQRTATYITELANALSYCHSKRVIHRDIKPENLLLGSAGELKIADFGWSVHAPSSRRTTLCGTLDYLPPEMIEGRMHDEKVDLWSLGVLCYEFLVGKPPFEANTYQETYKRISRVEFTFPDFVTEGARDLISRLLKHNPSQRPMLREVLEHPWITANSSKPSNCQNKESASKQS
UniProt Q8N6D5, sequence (Q8N6D5 whole entry, looked up): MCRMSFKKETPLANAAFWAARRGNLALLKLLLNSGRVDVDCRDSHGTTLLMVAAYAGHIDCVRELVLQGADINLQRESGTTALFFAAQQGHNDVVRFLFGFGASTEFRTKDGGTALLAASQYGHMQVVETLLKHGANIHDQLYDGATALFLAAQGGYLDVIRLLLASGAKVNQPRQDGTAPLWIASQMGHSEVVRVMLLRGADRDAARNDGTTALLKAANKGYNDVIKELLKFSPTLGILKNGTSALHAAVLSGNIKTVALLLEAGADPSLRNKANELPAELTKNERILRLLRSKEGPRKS
UniProt Q53FZ2, sequence (Q53FZ2 whole entry, looked up): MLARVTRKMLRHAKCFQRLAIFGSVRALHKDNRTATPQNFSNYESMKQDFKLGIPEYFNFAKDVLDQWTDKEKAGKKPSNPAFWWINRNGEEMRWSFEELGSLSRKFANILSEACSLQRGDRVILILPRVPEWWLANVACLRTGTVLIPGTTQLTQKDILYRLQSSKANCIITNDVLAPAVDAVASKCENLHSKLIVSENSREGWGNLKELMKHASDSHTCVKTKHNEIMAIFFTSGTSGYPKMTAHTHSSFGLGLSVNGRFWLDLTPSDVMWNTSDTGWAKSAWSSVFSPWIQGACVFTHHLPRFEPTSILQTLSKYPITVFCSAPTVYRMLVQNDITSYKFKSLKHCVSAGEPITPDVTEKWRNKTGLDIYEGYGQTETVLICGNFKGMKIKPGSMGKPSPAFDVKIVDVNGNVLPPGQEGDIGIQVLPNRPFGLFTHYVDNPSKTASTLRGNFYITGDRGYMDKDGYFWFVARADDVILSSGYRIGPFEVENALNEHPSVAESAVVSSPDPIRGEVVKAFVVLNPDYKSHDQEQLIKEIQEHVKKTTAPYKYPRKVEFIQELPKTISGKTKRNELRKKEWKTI
UniProt P00966, sequence (P00966 whole entry, looked up): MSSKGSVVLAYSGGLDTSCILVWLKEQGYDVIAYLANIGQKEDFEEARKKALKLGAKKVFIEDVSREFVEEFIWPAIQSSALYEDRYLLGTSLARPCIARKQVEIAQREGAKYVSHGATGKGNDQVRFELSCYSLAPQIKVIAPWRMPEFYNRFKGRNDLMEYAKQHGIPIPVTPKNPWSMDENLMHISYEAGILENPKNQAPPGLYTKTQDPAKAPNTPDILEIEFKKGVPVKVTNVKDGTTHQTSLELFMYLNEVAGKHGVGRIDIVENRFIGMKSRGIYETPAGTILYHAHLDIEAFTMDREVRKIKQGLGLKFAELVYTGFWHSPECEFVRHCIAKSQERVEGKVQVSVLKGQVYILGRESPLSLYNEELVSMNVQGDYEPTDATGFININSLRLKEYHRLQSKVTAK
UniProt P31749, sequence (P31749 whole entry, looked up): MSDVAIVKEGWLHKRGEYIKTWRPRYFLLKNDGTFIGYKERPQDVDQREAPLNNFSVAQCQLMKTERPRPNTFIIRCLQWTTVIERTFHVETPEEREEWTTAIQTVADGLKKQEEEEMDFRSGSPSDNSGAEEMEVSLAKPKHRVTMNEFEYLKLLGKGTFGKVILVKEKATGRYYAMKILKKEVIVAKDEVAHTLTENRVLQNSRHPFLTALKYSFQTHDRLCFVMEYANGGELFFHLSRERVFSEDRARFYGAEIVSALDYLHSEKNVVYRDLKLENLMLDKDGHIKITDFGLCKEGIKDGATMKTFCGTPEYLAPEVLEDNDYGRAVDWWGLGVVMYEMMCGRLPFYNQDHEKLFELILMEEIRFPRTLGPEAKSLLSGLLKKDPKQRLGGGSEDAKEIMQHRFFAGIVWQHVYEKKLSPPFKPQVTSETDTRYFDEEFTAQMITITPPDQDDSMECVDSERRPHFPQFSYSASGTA
UniProt Q16864, sequence (Q16864 whole entry, looked up): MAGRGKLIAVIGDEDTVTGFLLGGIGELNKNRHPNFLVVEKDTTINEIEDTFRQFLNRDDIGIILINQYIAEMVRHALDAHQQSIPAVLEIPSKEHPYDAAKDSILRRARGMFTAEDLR
UniProt Q99943, sequence (Q99943 whole entry, looked up): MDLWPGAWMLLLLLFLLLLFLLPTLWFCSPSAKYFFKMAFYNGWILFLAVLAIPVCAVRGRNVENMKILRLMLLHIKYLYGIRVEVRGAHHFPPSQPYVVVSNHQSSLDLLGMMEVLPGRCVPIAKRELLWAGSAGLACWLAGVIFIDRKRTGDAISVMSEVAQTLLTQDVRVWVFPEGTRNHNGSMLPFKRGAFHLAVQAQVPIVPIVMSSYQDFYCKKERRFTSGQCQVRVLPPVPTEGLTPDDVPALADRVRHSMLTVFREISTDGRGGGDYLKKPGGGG

| Target | log2 fold change (bafetinib) | log2 fold change [1] | log2 fold change (nilotinib) | log2 fold change [2] | log2 fold change (dasatinib) | log2 fold change [3] | log2 fold change [4] | log2 fold change [5] | log2 fold change (tipifarnib) | log2 fold change (mubritinib) |
| --- | --- | --- | --- | --- | --- | --- | --- | --- | --- | --- |
| ASS1 (UniProt P00966) | -0.113 | -0.001 | -0.017 | 0.021 | 0.013 | -0.017 | 0.093 | 0.06 | 0.005 | 0.009 |
| ATG4B isoform 2 (UniProt Q9Y4P1) | 0.004 | 0.073 | -0.061 | -0.035 | -0.242 | -0.041 | 0.022 | 0.13 | -0.402 | 0.073 |
| AURKA (UniProt O14965) | 0.103 | -0.113 | -0.001 | 0.699 (active) | 0.365 | 0.47 | 0.073 | -0.016 | -0.054 | -0.078 |
| ALG5 (UniProt Q9Y673) | 0.021 | 0.067 | 0.009 | -0.123 | -0.045 | -0.121 | 0.088 | 0.059 | -0.079 | -0.055 |
| ATP6V1F isoform 2 (UniProt Q16864) | 0 | -0.053 | 0.078 | -0.03 | 0.034 | -0.028 | 0.101 | 0.132 | 0.32 | 0.045 |
| ADH5 (UniProt P11766) | -0.009 | 0.006 | -0.013 | 0.023 | 0.036 | 0.013 | 0.021 | -0.006 | -0.029 | 0.028 |
| BCCIP (UniProt Q9P287) | 0.048 | 0 | -0.019 | -0.022 | -0.161 | 0.03 | -0.009 | -0.006 | 0.006 | 0.001 |
| AGPAT1 (UniProt Q99943) | -0.036 | 0.012 | -0.035 | 0.016 | -0.033 | -0.063 | 0.033 | -0.006 | 0.027 | 0.014 |
| ACSM3 (UniProt Q53FZ2) | 0.009 | -0.061 | -0.015 | 0.002 | -0.185 | 0.028 | 0.012 | 0.128 | 0.002 | -0.343 (active) |
| AGPS (UniProt O00116) | -0.068 | 0.025 | 0.039 | -0.012 | -0.023 | 0.006 | 0.09 | 0.01 | 0.032 | 0.112 |
| BST2 (UniProt Q10589) | 0.061 | -0.009 | 0.048 | -0.059 | -0.016 | -0.096 | -0.052 | 0.029 | 0.036 | -0.015 |
| ANKRD29 (UniProt Q8N6D5) | 0.063 | -0.027 | -0.09 | -0.057 | -0.002 | 0.053 | 0.22 | 0.133 | -0.223 | 0.083 |
| ARFGEF1 (UniProt Q9Y6D6) | 0.052 | 0.006 | -0.024 | 0.014 | -0.026 | 0.008 | 0.005 | 0.047 | 0.009 | -0.021 |
| AP2B1 isoform 2 (UniProt P63010) | 0.024 | -0.01 | -0.019 | 0.019 | 0.035 | -0.032 | -0.029 | 0.004 | -0.014 | -0.01 |
| AGO1 (UniProt Q9UL18) | -0.036 | -0.085 | 0.185 | 0.34 | -0.019 | -0.164 | -0.073 | -0.133 | 0.057 | -0.066 |
| AKT1 (UniProt P31749) | 0.041 | 0.004 | 0.033 | -0.275 | -0.416 | -0.158 | 0.048 | 0 | -0.136 | 0.033 |
